# The full list was thinned out, with hits kept by preference.
# Shiga toxin inh = Shiga toxin inhibition; Vero cells, Shiga toxin protein synthesis inhibition reporter; inhibition, % at 38.7 µM; 290,000 compounds, 9.2% hits; in the data active means inhibition mostly above about 28%, no sharp cut-off; inactive means mostly below about 43%
# LmPK inhibitor = LmPK (Leishmania mexicana) enzyme inhibition | Q27686 | purified LmPK, Kinase-Glo ATP luminescence, 1 h | Potency, µM (doses to about 57.5 µM), hits mostly inhibitors | 290,000 compounds, 0.37% hits
#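 Purified LmPK (0.1 nM) with 0.5 mM PEP and 0.1 mM ADP in imidazole buffer pH 7.2 with MgCl2/KCl, 1 h at room temperature. ATP formed was read by luciferase luminescence and normalized to no-enzyme and uninhibited controls.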
# TbPYK inhibitor = blocks Trypanosoma brucei pyruvate kinase. Q57TT1. TbPYK enzyme, Kinase-Glo Plus ATP luminescence, 45 min. Potency, µM (series often up to 76.8 µM), hits mostly inhibitors. 410,000 compounds, 0.12% hits; further: nearly all actives have a fitted effect of over 50% in size
#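 TbPYK + substrate in 50 mM TEA pH 7.2, 100 mM KCl, 10 mM MgCl2, 0.05% BSA, 0.01% Tween-20; cpd pinned; ADP 130 uM final; 45 min RT; Kinase-Glo Plus 10 min; luminescence endpoint.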
# FBPA Giardia inh = inhibitors of Giardia lamblia fructose-1,6-bisphosphate aldolase. AID 2451. purified Giardia FBPA. Potency, µM (series often up to 59.6 µM), actives largely listed as inhibitors. 290,000 compounds, 0.71% hits. A8B2U2; further: nearly all actives have a fitted effect of over 55% in size
# Target sequence (A8B2U2 whole entry, looked up): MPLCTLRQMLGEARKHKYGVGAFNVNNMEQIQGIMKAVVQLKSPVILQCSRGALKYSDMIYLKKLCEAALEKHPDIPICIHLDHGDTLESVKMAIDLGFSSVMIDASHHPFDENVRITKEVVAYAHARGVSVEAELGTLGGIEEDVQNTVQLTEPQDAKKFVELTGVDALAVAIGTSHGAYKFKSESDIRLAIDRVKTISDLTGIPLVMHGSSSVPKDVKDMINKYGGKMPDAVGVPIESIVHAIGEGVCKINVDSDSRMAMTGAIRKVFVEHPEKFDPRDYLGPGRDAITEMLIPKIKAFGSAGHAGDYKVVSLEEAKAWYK
#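 Giardia FBPA (40 nM reagent) was preincubated 10 min at RT with compound (up to 57.5 uM final), then substrate plus GAPDH/TPI/NAD/arsenate coupling system with diaphorase/resazurin was added; resorufin fluorescence (525/598 nm) was read after 20 min.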
# CHX counter = counter-screen hit for Shiga toxin inhibitors, cycloheximide | cell reporter, cycloheximide protein synthesis inhibition counterscreen | max response, % | 300,000 compounds, 12% hits | AID 2314; in the data active means max response mostly above about 13%, no sharp cut-off; inactive means mostly below about 14%; further: read at 38.3 µM for the half of the compounds with a filed dose
# RE007 growth inh = less growth of the S. pombe RE007 Vpr strain; S. pombe RE007 Vpr strain, BacTiter-Glo ATP luminescence, 24 h; Potency, µM (top dose mostly 92.2 µM), most hits filed as inhibitors; 360,000 compounds, 0.21% hits; AID 651644; active means well fitted falling curve with a large enough effect; inconclusive means small, poorly fitted or top-dose-only effect; inactive means no such curve, though single readings can be large or run the other way; further: nearly all actives have a fitted effect of over 50% in size
#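 Fission yeast strain RE007, carrying one chromosomally integrated HIV-1 vpr copy, was seeded at OD 0.01 in PMG+AL medium with 23 nL pinned compound. After 24 h at 30 °C and 99% humidity, viability was read by BacTiter-Glo luminescence.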
# A number is an active result; n = inactive; u = inconclusive; x = no result given; [ ] = dose if it differs, or a comment. Unless noted, the call rests on the fitted dose curve; in most records, active means well fitted curve in the direction sought with a large enough effect; inconclusive means small, poorly fitted or top-dose-only effect, or another doubt; inactive means no such curve, though single readings can be large; an effect the other way counts as inactive or inconclusive.
SMILES,Shiga toxin inh,LmPK inhibitor,TbPYK inhibitor,FBPA Giardia inh,CHX counter,RE007 growth inh
Cc1cc2c(=O)n(Cc3ccco3)c(SCC(=O)N3CCCc4ccccc43)nc2s1,n,n,n,n,12,n
Cn1c(NCc2ccc(Cl)cc2)nc2ccccc21,56,n,n,n,38,n
C/C(=N\NC(=O)c1ccc(C)cc1C)c1ccc2c(c1)OCO2,67,n,n,n,26,n
COCCN1CCN(C(=O)c2ccc3nc(Cc4ccc(OC)c(OC)c4)oc3c2)CC1,n,n,n,x,n,n
CCOc1cc(/C=N/NC(=O)c2cccnc2)ccc1OCC(=O)N1CCOCC1,n,n,n,n,n,n
O=C(OCC(=O)N1CCCC1)c1ccc(OC(F)(F)F)cc1,n,n,n,n,22,n
Cc1ccccc1CC1(CO)CCCN(C(=O)CCN2CCCO2)C1 (stereo not drawn),36,n,n,n,17,n
COCCn1c(C)cc(C(=O)CSc2nc3ccccc3o2)c1C,120,n,n,n,51,n
Cn1cc(Cl)c(C(=O)OCC(=O)Nc2ccccc2)n1,n,n,n,n,n,n
CSc1ccccc1OCc1cc(C(=O)NC(C)Cc2cccc(C)n2)no1 (stereo not drawn),88.3,n,n,n,49.0,n
N#C/C(=C\c1ccc([N+](=O)[O-])o1)C(=O)Nc1ccc(F)cc1,n,n,n,u,n,u
CC(=O)NNc1ncnc2ccccc12,n,n,n,n,n,n
O=c1[nH]c(=S)[nH]cc1Oc1ccc(Cl)cc1Cl,n,n,n,n,n,x
CCOc1ccc(N(CC(=O)N2CCN(c3ccc(F)cc3)CC2)S(=O)(=O)c2c(C)noc2C)cc1,n,n,n,x,n,n
COc1ccc2c(c1)oc(=O)c1cc(OC)ccc12,52,n,n,n,26,n
CC12CCC(C(=O)N(NC(=O)c3cc(Cl)ccc3O)C1=O)C2(C)C (stereo not drawn),n,n,n,n,n,n
CCOc1ccc(C(=O)Nc2ccc(NC(=O)c3ccccc3)cc2)cc1Br,n,n,n,n,n,n
CCOc1cccc(C(=O)c2ccc(O)c(O)c2O)c1,x,x,x,20µM,x,x
CCOc1ccc(C(=O)OCC(=O)Nc2ccc(SC(F)F)cc2)cc1OCC,n,n,n,n,n,x
O=C(Cn1nnc2ccccc21)c1ccc(Cl)cc1,54.4,n,n,n,40.5,n
O=C(NCCN1CCCC1)C1CCC(=O)N(CCCN2CCOCC2)C1 (stereo not drawn),n,n,n,x,n,n
O=C(Nc1ccccc1N1CCOCC1)c1ccc(Cl)c(S(=O)(=O)NCc2ccco2)c1,n,n,n,n,28.4,n
Cc1ccc(NC(=O)CN(C)C(=O)COC(=O)CCS(=O)(=O)c2ccc(C)cc2)cc1,n,n,n,n,n,n
COC(=O)c1sc(NC(=O)c2cc(C)on2)nc1C,36,n,n,n,27,n
CCOc1ccc(NC(=O)CCCn2c(C)c3cnn(-c4ccccc4)c(=O)c3c2C)cc1,x,x,n,x,x,x
SMILES,Shiga toxin inh,LmPK inhibitor,TbPYK inhibitor,FBPA Giardia inh,CHX counter,RE007 growth inh
COc1ccc(-n2ncc3c2CC(C)(C)CC3NC(=O)Cc2nonc2C)cc1 (stereo not drawn),n,n,n,x,n,n
COC(=O)c1cccc(NC(=O)COc2cccc([N+](=O)[O-])c2)c1,n,n,n,n,16,n
N#CCSc1nc2[nH]ncc2c(=O)n1-c1ccccc1Br,n,11µM,n,n,n,n
C/C(N)=C(/C#N)C(=O)CSc1nc2ccccc2[nH]1,67,n,n,n,35,n
CCOc1cc(/C=C2\SC(=N)N(c3nonc3N)C2=O)ccc1OCCN1CCOCC1,n,n,n,u,14.1,n
O=C(Nc1nccs1)c1ccc(COc2ccccc2Br)o1,53.0,n,n,n,41.2,n
COCC(=O)N1CCC[C@@]2(CCN(C(=O)Nc3ccc(OC)cc3)C2)C1,x,x,n,n,x,x
CC1=NN(C(N)=S)C(=O)C1N=Nc1ccc(Br)cc1 (stereo not drawn),n,n,n,u,38.6,n
O=C(Nc1cccc(Cl)c1)c1cc(N=Nc2ccc([N+](=O)[O-])cc2Cl)ccc1O,n,14µM,u,n,n,n
COC(=O)c1sc(NC(=O)COc2ccc(OC)cc2)nc1C,x,x,n,x,x,n
O=C(CSc1ccsc1[N+](=O)[O-])NCCc1ccc(Cl)cc1,n,n,n,n,n,n
O=[N+]([O-])c1ccc(Nc2ccccc2)cc1,n,n,n,n,16,n
O=C(/C=C/c1ccco1)Nc1scc(-c2ccccc2)c1C(=O)O,n,n,n,u,22.2,u
S=C(NCC1CCCO1)N1CCN(c2ccccc2)CC1 (stereo not drawn),n,n,n,n,n,n
NC(=O)COC(=O)c1sc2ccccc2c1Cl,n,n,n,n,n,n
COc1cccc(CN(C)C(=O)Cc2c[nH]c3ccccc23)c1OC,n,n,n,x,n,n
CS(=O)(=O)N1N=C(c2ccccc2)CC1c1ccc2nccnc2c1 (stereo not drawn),63,n,n,n,n,n
Cc1ccc(/C=N/Nc2cccc(C(=O)O)c2)s1,126.1,n,n,n,86.2,n
Cc1ccc(NC(=O)C2=C(O)CCn3c2nc2ccccc23)cc1,n,n,n,n,22,n
COc1ccc(NC(=O)CN(c2ccccc2OC)S(C)(=O)=O)c(OC)c1,x,x,n,x,x,x
CC(=O)NC12CC3CC(C1)CC(C(=O)OCC(=O)Nc1c(F)cccc1F)(C3)C2,x,x,n,x,x,n
CCCOc1ccc(N2C(=O)CC(N(CCc3ccccc3)C(=O)c3ccccc3)C2=O)cc1 (stereo not drawn),n,n,n,n,21,n
C=CCNC(=S)NNC(=O)c1ccc(C)c(Cl)c1,n,n,n,n,n,n
CNc1oc(-c2ccccc2Cl)nc1C#N,n,n,n,n,17.0,n
COc1ccc(CNC(=O)Nc2ccc(C)cc2)cc1,76,n,n,n,24,n
SMILES,Shiga toxin inh,LmPK inhibitor,TbPYK inhibitor,FBPA Giardia inh,CHX counter,RE007 growth inh
COc1cccc(C(=O)c2cn(CC(=O)Nc3cccc(Cl)c3C)c3nc(C)ccc3c2=O)c1,x,x,n,x,x,x
CC1(C)Cc2nc(NC3CCCCC3)c(C#N)cc2CO1,n,n,n,n,n,n
O=C(N/N=C/c1ccc[nH]1)c1c[nH]c2ccccc12,111,n,n,n,52,n
CCCCNC(=S)N/N=C1\C(=O)c2cccc3cccc1c23,n,n,n,n,n,n
NNC(=O)COc1ccc(-c2nccc(-c3ccc(F)cc3)n2)cc1,n,n,n,n,n,n
COc1ccc(OCC(O)CN(CC(O)COc2ccc(OC)cc2)c2cccc(O)c2)cc1 (stereo not drawn),n,n,n,x,19,n
O=C(/C=C\NCC(=O)c1ccccc1)c1ccc(F)cc1,n,n,n,n,28,n
O=[N+]([O-])c1cnc(Sc2ccncn2)s1,n,n,n,n,n,1µM
O=C(NC(=S)Nc1cccnc1)c1cc2ccccc2o1,57,n,n,n,46,n
